A selection: hits, their analogues and other compounds. The true share with any hit is near 2%.
CHO-K1 Ca antag: nonselective inhibitor or artifact in parental CHO-K1 cells; ATP-induced calcium, Fluo-8 fluorescence; inhibition, % at 3 µM; 360,000 tested, 0.6% active; AID 602250;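 active means inhibition above a per-plate cutoff, the plate's mean sample inhibition plus 3 SD, cut at about 24% in these data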;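 further: 0% = DMSO plus EC80 ATP and 100% = DMSO alone without ATP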
M1 ag parental: counter-screen for M1 agonists: effect in parental CHO-K1 cells; 360,000 tested, 0.48% active; activation, % at 3 µM; AID 602248; Fluo-8 calcium fluorescence; scaled to maximal ATP response, vehicle zero; in the data active means activation above about 15%;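 further: untransfected CHO-K1 host cells lacking M1 receptor as counterscreen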
CHRM4 antagonist: CHRM4 antagonism in calcium assay. P08173. CHO-hM4 cells, ACh EC80, Fluo-8 calcium fluorescence. inhibition, % at 3 µM. 360,000 tested, 0.73% active;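 active means inhibition above its plate's cutoff, the mean inhibition of sample wells plus 3 SD, cut at about 27% in these data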;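 further: 0% = acetylcholine EC80 with DMSO and 100% = DMSO without agonist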
Target sequence (P08173 whole entry, looked up): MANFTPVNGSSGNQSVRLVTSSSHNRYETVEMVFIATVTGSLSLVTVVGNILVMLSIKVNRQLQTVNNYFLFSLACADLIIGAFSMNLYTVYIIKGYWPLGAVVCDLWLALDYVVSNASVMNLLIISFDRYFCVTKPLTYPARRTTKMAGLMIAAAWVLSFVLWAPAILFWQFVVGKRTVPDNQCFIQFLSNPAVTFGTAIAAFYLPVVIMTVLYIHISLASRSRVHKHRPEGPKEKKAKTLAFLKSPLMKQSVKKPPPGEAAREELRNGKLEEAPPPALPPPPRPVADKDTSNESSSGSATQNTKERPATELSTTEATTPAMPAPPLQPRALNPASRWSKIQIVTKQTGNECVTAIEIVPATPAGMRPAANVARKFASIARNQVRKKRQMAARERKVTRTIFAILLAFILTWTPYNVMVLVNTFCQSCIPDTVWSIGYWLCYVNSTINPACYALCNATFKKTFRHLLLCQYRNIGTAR
CHO-K1 Ca PAM: M1 PAM counterscreen hit in parental CHO-K1 cells; AID 602247; ATP EC20, Fluo-8 calcium fluorescence; 0% at ATP EC20, 100% at ATP max; activation, % at 3 µM; 360,000 tested, 0.02% active;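 active means activation above the run cutoff, the mean activation of all test compounds plus 3 SD, cut at about 40% in these data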;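 further: peak over basal fluorescence ratio in a 140 s read after ATP addition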
CHRM4 agonist: CHRM4 agonism in calcium assay. P08173. CHO-K1 hM4/Gqi5, Fluo-8 calcium fluorescence; vehicle 0%, full acetylcholine response 100%. activation, % at 3 µM. 360,000 tested, 0.14% active;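 active means activation above the run mean over all test wells plus 3 SD, cut at about 32% in these data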;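 further: peak over basal fluorescence ratio per well then scaled between controls; 0% = DMSO wells and 100% = acetylcholine at EC100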
CHRM4 PAM: positive allosteric modulators of human muscarinic M4 receptor; P08173; 360,000 tested, 0.4% active; CHO-K1 hM4/Gqi5, Fluo-8 calcium fluorescence, ACh EC20; 0% = ACh EC20, 100% = maximal ACh; activation, % at 3 µM;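 active means activation above its plate's cutoff, the mean activation of sample wells plus 3 SD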
An asterisk follows results filed as active.

Screening COc1ccc(NC(=O)CN(C)C(=O)c2ccc(N3CCOCC3)c([N+](=O)[O-])c2)cc1 returned CHO-K1 Ca antag 1, M1 ag parental 2, CHRM4 antagonist -9, CHO-K1 Ca PAM 3, CHRM4 agonist 1 and CHRM4 PAM 5.
Screening O=C(NC(=S)Nc1ncccn1)c1ccc(Cl)cc1Cl returned CHO-K1 Ca antag -4, M1 ag parental 21*, CHRM4 antagonist 1, CHO-K1 Ca PAM 12, CHRM4 agonist 1 and CHRM4 PAM 4.
`COc1ccc(C2CC(c3cccs3)=NN2C(=O)CSc2nc(=O)n3ccc(C)cc3n2)cc1` (stereo not drawn) gave CHO-K1 Ca antag -7, M1 ag parental 1, CHRM4 antagonist 0, CHO-K1 Ca PAM 12, CHRM4 agonist 1 and CHRM4 PAM -5.
For CCOC(=O)CSC(=S)NC(=O)c1ccc(OC)cc1 the results were CHO-K1 Ca antag 7, M1 ag parental 0, CHRM4 antagonist 4, CHO-K1 Ca PAM -6, CHRM4 agonist 1 and CHRM4 PAM 35*.
CCCCCc1ccc(OCCCC[n+]2ccccc2)c(CCCCC)c1 was read as CHO-K1 Ca antag -2, M1 ag parental -1, CHRM4 antagonist 13, CHO-K1 Ca PAM 15, CHRM4 agonist -1 and CHRM4 PAM -17.
Screening CCN1CCN(c2cc(C)c3cc(NC(=O)Cc4ccc(OC)c(OC)c4)ccc3n2)CC1 returned CHO-K1 Ca antag 28*, M1 ag parental -1, CHRM4 antagonist -6, CHO-K1 Ca PAM 1, CHRM4 agonist -1 and CHRM4 PAM 1.
`Cc1ccc(S(=O)(=O)NC(=O)NCc2ccc(F)cc2)cc1` gave CHO-K1 Ca antag -10, M1 ag parental 0, CHRM4 antagonist 11, CHO-K1 Ca PAM 21, CHRM4 agonist 1 and CHRM4 PAM -3.
For Cn1c(SCC(=O)N/N=C/c2cc([N+](=O)[O-])ccc2O)nnc1-c1ccccc1 the results were CHO-K1 Ca antag 3, M1 ag parental 0, CHRM4 antagonist 25, CHO-K1 Ca PAM -17, CHRM4 agonist 1 and CHRM4 PAM 14.
For COc1ccc(Cl)cc1NC(=O)COC(=O)CCCN1C(=O)c2ccccc2C1=O the results were CHO-K1 Ca antag -6, M1 ag parental 4, CHRM4 antagonist -4, CHO-K1 Ca PAM 13, CHRM4 agonist 10 and CHRM4 PAM -8.
For CC1CCC(C(C)C)C(OC(=O)C[n+]2cc(-c3ccc(Cl)cc3)n3c2CCC3)C1 (stereo not drawn) the results were CHO-K1 Ca antag -3, M1 ag parental 1, CHRM4 antagonist 29*, CHO-K1 Ca PAM 10, CHRM4 agonist 0 and CHRM4 PAM -35.
Screening COc1ccc([C@H]2CC(=O)C=C(c3cc(F)ccc3OC)C2)cc1 returned CHO-K1 Ca antag -13, M1 ag parental 0, CHRM4 antagonist 3, CHO-K1 Ca PAM 8, CHRM4 agonist 4 and CHRM4 PAM -3.
`NS(=O)(=O)c1cccc(NC(=O)COC(=O)C2(c3cccc(F)c3)CCCC2)c1` gave CHO-K1 Ca antag -6, M1 ag parental 2, CHRM4 antagonist -2, CHO-K1 Ca PAM 15, CHRM4 agonist 6 and CHRM4 PAM 1.
Screening CC(NC(=O)Nc1ccc([N+](=O)[O-])cc1)C(c1ccccc1)N1CCOCC1 (stereo not drawn) returned CHO-K1 Ca antag -2, M1 ag parental 49*, CHRM4 antagonist -4, CHO-K1 Ca PAM 4, CHRM4 agonist 76* and CHRM4 PAM 0.
Screening COC(=O)C1=NN(C(=O)c2cccc(Br)c2)C(O)(c2ccc(Cl)cc2)C1 (stereo not drawn) returned CHO-K1 Ca antag 5, M1 ag parental 10, CHRM4 antagonist 2, CHO-K1 Ca PAM 3, CHRM4 agonist 39* and CHRM4 PAM -5.
`CCOC(=O)Cc1csc(NC(=O)Cc2cccs2)n1` gave CHO-K1 Ca antag 16, M1 ag parental 0, CHRM4 antagonist 12, CHO-K1 Ca PAM -3, CHRM4 agonist 0 and CHRM4 PAM -3.
For Cc1ccc(C(C(=O)NC2CCCCC2)N(Cc2ccccc2)C(=O)Cc2c[nH]c3ccccc23)o1 (stereo not drawn) the results were CHO-K1 Ca antag 5, M1 ag parental 19*, CHRM4 antagonist -2, CHO-K1 Ca PAM 19, CHRM4 agonist 3 and CHRM4 PAM -5.
`C[C@H](NC(=O)c1nc[nH]c1C(=O)NC1CCNCC1)C(=O)OC(C)(C)C` gave CHO-K1 Ca antag -10, M1 ag parental 0, CHRM4 antagonist 5, CHO-K1 Ca PAM 4, CHRM4 agonist 1 and CHRM4 PAM 4.
CCOc1ccc(CCNC(=O)CCc2nnc3ccc(N4CCOCC4)nn23)cc1 was read as CHO-K1 Ca antag -4, M1 ag parental 0, CHRM4 antagonist 11, CHO-K1 Ca PAM 16, CHRM4 agonist 1 and CHRM4 PAM -3.
`CCC(=O)N(Cc1cc(=O)[nH]c2ccccc12)c1ccccc1C` gave CHO-K1 Ca antag 55*, M1 ag parental -1, CHRM4 antagonist 1, CHO-K1 Ca PAM -31, CHRM4 agonist 1 and CHRM4 PAM 11.
For COc1ccc(/C=C/c2onc(C)c2S(=O)(=O)N2CCC(C(=O)N3CCCCCC3)CC2)cc1 the results were CHO-K1 Ca antag 2, M1 ag parental 4, CHRM4 antagonist -2, CHO-K1 Ca PAM -18, CHRM4 agonist 6 and CHRM4 PAM -2.
For CCc1nc2ccccc2c(C(=O)OCC(=O)Nc2cccc(S(=O)(=O)N3CCOCC3)c2)c1C the results were CHO-K1 Ca antag 15, M1 ag parental 3, CHRM4 antagonist 30*, CHO-K1 Ca PAM -6, CHRM4 agonist 11 and CHRM4 PAM -19.
Screening Cc1ccccc1NS(=O)(=O)c1ccc2c(c1)n(C)c(=O)n2C returned CHO-K1 Ca antag 9, M1 ag parental 15*, CHRM4 antagonist 0, CHO-K1 Ca PAM 4, CHRM4 agonist 3 and CHRM4 PAM -3.
COc1ccc(C)cc1NC(=O)NNC(=O)c1cc2ccccc2cc1O was read as CHO-K1 Ca antag 4, M1 ag parental 2, CHRM4 antagonist -7, CHO-K1 Ca PAM 15, CHRM4 agonist 4 and CHRM4 PAM 17.
`O=C(N/N=C/c1ccc(OC(F)F)cc1)C1=COCCO1` gave CHO-K1 Ca antag -13, M1 ag parental 1, CHRM4 antagonist -2, CHO-K1 Ca PAM 17, CHRM4 agonist 1 and CHRM4 PAM -4.
`Cc1ccc(NC(=O)CSc2ncnc3ccccc23)cc1S(=O)(=O)N1CCCCCC1` gave CHO-K1 Ca antag 27*, M1 ag parental 12, CHRM4 antagonist 13, CHO-K1 Ca PAM -4, CHRM4 agonist 13 and CHRM4 PAM -21.

Source: PubChem BioAssay (The Scripps Research Institute Molecular Screening Center)
